# Source: PubChem BioAssay (NCATS)
# Results filed as inconclusive are left out. Where a call stands in place of a potency, no number is given. Activity calls are given as the source filed them. Calls come from the whole dose curve; as a rule, active = well fitted inhibition curve with a large enough effect; inconclusive = small, poorly fitted or top-dose-only effect; inactive = flat fitted curve, though single readings scatter.
# Experiment: qHTS to identify inhibitors of the type 1 interferon - major histocompatibility complex class I in skeletal muscle: primary screen against the NCATS LOPAC collection (AID 1347405);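 note: lytic HiBiT luminescence reporting HLA-B protein level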
# Details: iHSKM muscle cells, IFN-b-induced MHC-I HiBiT luminescence, 24 h; series mostly up to 45.9 µM
# Excerpt: Assay Submitter (PI): Travis B. Kinder Ph.D. & James Inglese Ph.D.
# Assay Development and Screening Technology Laboratory (ADST)
# National Center for Advancing Translational Sciences (NCATS), Rockville, MD
# National Institute of Health (NIH), Bethesda, Maryland
# Idiopathic inflammatory myopathies, collectively referred to as myositis, are a group of rare autoimmune diseases characterized by skeletal muscle inflammation, weakness, and usually accompanied by systemic pathologies of the skin, lungs, or vasculature. Current immunosuppressive therapies and glucocorticoids are often not curative and are accompanied by harsh side effects, especially in children with juvenile myositis. We initiated a drug repurposing and development program to identify more targeted, less toxic therapeutics to treat myositis. Although its cause is not known, muscle from a subset of patients have an abundance of the inflammatory type 1 interferon (IFN) and a down-stream product major histocompatibility complex class I (MHC class I), which are both thought to contribute to damage and weakness. We conducted quantitative high throughput screening on 6,576 compounds (4,679 unique) through a series of cell-based assays to identify those that inhibit the IFN-stimulated expression of MHC class I in muscle precursor cells (myoblasts). The compound identification and evaluation strategy utilized a primary screen with reporter-tagged MHC class I in genome-engineered myoblasts, ATP content counter screen for viability, HLA-ABC immunofluorescence secondary screen, and HLA-B RT-qPCR tertiary screen.
# The primary screen utilized CRISPR/Cas9 genome-engineering of immortalized human myoblasts, C25cl48, where a pro-luminescent reporter HiBit was fused to the C-terminus of endogenous MHC class I allele HLA-B*08:01 (HLA-B HiBit myoblasts). HiBit is an 11 amino acid fragment of NanoLuc luminescent reporter (Promega Corporation), and when complexed to the larger LgBit fragment, the reconstituted enzyme produces light in the presence of furimazine substrate (Schwinn et al., 2018). Briefly, HLA-B HiBit myoblasts were plated into 1536-well plates, treated with 4.0 ng/ml human IFN-beta and 1,280 compounds from the Library of Pharmacologically Active Compounds 1280 library (LOPAC1280, Sigma Aldrich) in a 7-point, 1:4.3 titration with a high final concentration of 46 uM. After 24 hrs of treatment, cells were assayed by Nano-Glo HiBiT Lytic Detection System (Promega) and luminescence measured by a ViewLux 1430 Ultra HTS (Perkin Elmer).
# Schwinn MK, Machleidt T, Zimmerman K, Eggers CT, Dixon AS, Hurst R, Hall MP, Encell LP, Binkowski BF, Wood K V. 2018. CRISPR-Mediated Tagging of Endogenous Proteins with a Luminescent Peptide. ACS Chem Biol 13:467-474. doi:10.1021/acschembio.7b00549
# PROTOCOL TABLE (as described by Inglese et al., 2007)
# SEQUENCE No. (e.g., 1, 2, 3, etc.); […] (e.g., Cells, Incubation, Reagent, etc.); VALUE; DESCRIPTION
# 1a; Cells; 5 uL; Use a Multidrop Combi (Thermo Scientific) to seed 350 cells/well into nine Greiner 1536 well white/solid bottom, high base, TC plates in 5 ul/well of iHSKM growth medium (GM) without dexamethasone into columns 1+2. Add metal lids with gas-exchange holes
# 1b; Cells; 5 uL; Use a Multidrop Combi (Thermo Scientific) to seed 350 cells/well into nine Greiner 1536 well white/solid bottom, high base, TC plates in 5 ul/well of iHSKM GM without dexamethasone + 4 ng/ml IFN-b into columns 3 - 48. Add metal lids with gas-exchange holes
# 2; Incubate; 1 hr; Incubate at 37 C, 5% CO2, 95% RH
# 3; Compounds; 23 nl; Use Pin Tool (Wako) to transfer DMSO control, ruxolitinib IFN-b inhibitor control [High Concentration = 80 uM final, 16-pt, 1:2 in duplicate], and library compounds in DMSO
# 4; Incubate; 24 hrs; Incubate at 37 C, 5% CO2, 95% RH
# 5; Dispense; 2.5 ul; Use BioRAPTR FRD (Beckman Coulter) to add HiBit lytic reagent
# 6; Incubate; 10 min; Incubate in the dark at ambient temperature for lysis
# […]
# Potency is the fitted concentration of half-maximal effect.
row,SMILES,Potency
1,Nc1ncn([C@@H]2O[C@H](CO)[C@@H](O)[C@H]2O)c(=O)n1,8.91 µM (active)
2,O=c1[nH]c(=O)n([C@H]2C[C@H](O)[C@@H](CO)O2)cc1Br,inactive
3,Fc1ccc(C(c2ccc(F)cc2)N2CCN(C/C=C/c3ccccc3)CC2)cc1,inactive
4,CN(C)CC[C@@H](c1ccc(Br)cc1)c1ccccn1,inactive
5,CCCNC(C)C(=O)Nc1ccccc1C (stereo not given),inactive
6,Cc1cccc(C)c1NC(=O)C(C)N (stereo not given),inactive
7,Cc1nc2ccccn2c(=O)c1CCN1CCC(C(=O)c2ccc(F)cc2)CC1,inactive
8,CSc1ccc(C(=O)c2[nH]c(=O)[nH]c2C)cc1,inactive
9,NC(N)=N/N=C/c1c(Cl)cccc1Cl,inactive
10,C=CCc1ccccc1OCC(O)CNC(C)C (stereo not given),inactive
11,CC(C(=O)O)c1ccc(CC2CCCC2=O)cc1 (stereo not given),inactive
12,CN(C)CC/C=C1\c2ccccc2COc2ccccc21,inactive
13,CC(C)NCC(O)c1cc(O)cc(O)c1 (stereo not given),inactive
14,CCN(CC)CCNC(=O)c1ccc(NC(C)=O)cc1,inactive
15,COc1cc(Cc2cnc(N)nc2N)cc(OC)c1OC,inactive
16,C[C@@H](O)[C@H]1C(=O)N2C(C(=O)O)=C(SCCN=CN)C[C@H]12,inactive
17,CCc1cccc(N(C)C(N)=Nc2cccc3ccccc23)c1,inactive
18,Cc1ccc(Cl)c(Nc2ccccc2C(=O)O)c1Cl,inactive
19,O=C(CCNNC(=O)c1ccncc1)NCc1ccccc1,inactive
20,CC1=C(C)C(=O)C(CCCCC#CCCCC#CCO)=C(C)C1=O,inactive

row,SMILES,Potency
1,CN(C)CCCN1c2ccccc2Sc2ccccc21,inactive
2,Cc1ccc(=O)n(-c2ccccc2)c1,inactive
3,CCn1nc(C(=O)O)c(=O)c2cc3c(cc21)OCO3,inactive
4,NS(=O)(=O)c1cc2c(cc1Cl)NC(C1CC3C=CC1C3)NS2(=O)=O (stereo not given),inactive
5,CCOC(=O)c1cnc2c(cnn2CC)c1NN=C(C)C,inactive
6,C[C@]12CCC(=O)C=C1CC[C@@H]1[C@@H]2C(=O)C[C@@]2(C)[C@H]1CC[C@]2(O)C(=O)CO,inactive
7,O=C(O)CN(CCOCCOCCN(CC(=O)O)CC(=O)O)CC(=O)O,inactive
8,NCCCNCCSP(=O)(O)O,inactive
9,Cc1scc2c1N(C(=O)CN1CCN(C)CC1)c1ccccc1NC2=O,inactive
10,N[C@@H](COP(=O)(O)O)C(=O)O,inactive
11,c1cnc(N2CCN(Cc3ccc4c(c3)OCO4)CC2)nc1,inactive
12,OC(CCN1CCCCC1)(c1ccccc1)C1CCCCC1 (stereo not given),inactive
13,CCCCCN(CCCCC)C(=O)C(CCC(=O)O)NC(=O)c1ccc(Cl)c(Cl)c1 (stereo not given),inactive
14,CN/C(=C\[N+](=O)[O-])NCCSCc1ccc(CN(C)C)o1,inactive
15,CCCCNc1ccc(C(=O)OCCN(C)C)cc1,inactive
16,C(=C\c1ccccc1)/CN1CCN(C(c2ccccc2)c2ccccc2)CC1,inactive
17,CCN(CC)CCCN(c1ccccc1)C1Cc2ccccc2C1,inactive
18,c1ccc2c(c1)CCCC2C1=NCCN1 (stereo not given),inactive
19,CCN(CC)CCOCCOC(=O)C1(c2ccccc2)CCCC1,inactive
20,CCN(CC)CC(=O)Nc1c(C)cccc1C,inactive
